Experimental data from PubChem BioAssay (NCI).
Compounds without any hit were thinned out: in the full panel of roughly 83,000, 20% have a hit.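 Step 1: grow cells in 96-well plates. Step 2: add test compound at a single concentration. Step 3: incubate 48 h. Step 4: record percent growth.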 Values without a mark were called inactive. Activity calls are given as the source filed them. The calls were made as follows: active = growth percent below 10; inactive = the rest.

These compounds were tested on HL-60(TB) leukemia (assay: NCI-60 one-dose screen, 48 h (100 = growth as untreated, 0 = no growth, -100 = all killed)). Settings: 10 µM unless noted.

Row | SMILES | growth
1 | Clc1nc2ccccc2nc1CI | 93.8%
2 | O=C(NCCCN1CCN(CCCNC(=O)C2CCCCC2)CC1)C1CCCCC1 | 98.9%
3 | Cc1nc2ccc(Cl)cn2c1-c1nnc(SCc2ccc([N+](=O)[O-])cc2)o1 | 109%
4 | CN1CCC(=C2c3ccccc3C=Cc3ccccc32)CC1 | 85.1%
5 | COc1cc(Cl)cc(-c2nn(-c3cccc(NC(=O)Nc4ccc(Cl)c(Cl)c4)c3)cc2-c2ccncc2)c1 | -5.12% (active)
6 | O=C(CCl)N1c2ccccc2Sc2c1ccc1ccccc21 | 62.7%
7 | Nn1c(=O)c(=O)[nH]c2c(cnn2-c2ccccc2)c1=O | 98.6%
8 | COc1cc2c(O)n(CCCN3CCOCC3)c3c4cnc5cccc(c(=O)c3c2cc1OC)c54 | 42.8%
9 | O=C(NN1C(=O)CSC1c1cccc([N+](=O)[O-])c1)c1ccc(NC(=O)c2ccccn2)cc1 (stereo not given) | 67.6%
10 | Nc1cnc(C(=O)NNc2nc3cc(F)ccc3n3cccc23)cn1 | 12.1%
11 | O=C1CC(c2ccc3c(c2)OCO3)c2ncn(-c3ccc(Cl)cc3)c2N1 (stereo not given) | -9.97% (active)
12 | O=C(N/N=C/c1ccc(O)cc1O)c1cccnc1 | -17.2% (active)
13 | CCNCCCn1c2c(c3ccc(Cl)cc3c1=O)C(=O)c1cc(OC)cnc1-2 | -42.9% (active)
14 | CCCCCC#CC1OC23CCCCC2C(C#N)(C(=N)O3)C1(C#N)C#N (stereo not given) | 81%
15 | O=C(O)c1cn(C2CC2)c2cc(N3CCN(Cc4c(O)ccc5ccccc45)CC3)c(F)cc2c1=O | 71.6%
16 | COc1ccc(/C=C(/c2ccccc2)[N+](=O)[O-])cc1 | -28.6% (active)
17 | O=C1C=C(OCC=C(Cl)Cl)C(=O)c2ccccc21 | -1.08% (active)
18 | CCCCOc1nc2c(C)cccc2cc1C1CNC(=O)c2ccccc2N1 (stereo not given) | 26.2%
19 | Cc1cc2ccccc2c[n+]1CC(=O)c1ccc(-c2ccccc2)cc1 | 22.5%
20 | Fc1ccc(C2CC(c3cccc(Nc4ccncc4)c3)=NN2c2ccc(Cl)cc2)cc1 (stereo not given) | 17.2%

Row | SMILES | growth
21 | Cc1ccc(N)cc1F | 120%
22 | COc1ccc(C/C(C)=C(/c2ccc(OCCCN(C)C)cc2)c2ccc(OC(C)=O)cc2)cc1 | 70.8%
23 | Cc1cccc2c(=O)c3c(sc12)c(NCCCNCCO)nc1ccccc13 | 14.6%
24 | O=c1ccc2nc(-c3ccccc3)nn(-c3ccccn3)c-2c1 | -28.1% (active)
25 | CC[n+]1ccc2c(c1)C(=O)c1nccc3c1c-2nc1ccccc13 | -31.8% (active)
26 | CN(C)c1nc(-c2cccs2)n2nc(-c3ccc(Cl)cc3)cc2n1 | 87.8%
27 | CCOC(=O)c1csc(NC(=O)COc2cccc(/C=C3\CSc4ccccc4C3=O)c2)n1 | -77.5% (active)
28 | CC1CCCCN1S(=O)(=O)c1ccc(CN=C=S)cc1 (stereo not given) | 75.9%
29 | COc1ccc(-c2nc3sccn3c2-c2nc3c([nH]2)C(=O)c2ccccc2C3=O)cc1 | 94%
30 | COc1cccc(-c2nc3sccn3c2-c2ccnc(NCCNS(=O)(=O)c3ccc(C(F)(F)F)cc3)c2)c1 | 14.9%
31 | Cc1ccc(S(=O)(=O)NC(CCC(=O)Nc2ccccc2)C(=O)Nc2ccccc2)cc1 (stereo not given) | -2.4% (active)
32 | O=C(CCl)Oc1ccc(-c2ccccc2)c(Br)c1 | 105%
33 | CCC(C)(c1ccc(O)c(C)c1)c1ccc(O)c(C)c1 | 128%
34 | Cc1ccccc1NC(=O)N/C(N)=N/c1nc2ccccc2s1 | -23.2% (active)
35 | CCN(CC)CCS(=O)(=O)CCNc1ccnc2cc(Cl)ccc12 | -22.5% (active)
36 | C#CCn1c(C)cc(C)c(C#N)c1=O | 101%
37 | NC1=CC(=O)C(=O)c2ccccc21 | 39.2%
38 | O=C1CC(c2ccccc2)Cc2nc3ccc(Br)cc3cc21 (stereo not given) | -28.4% (active)
39 | O=c1[nH]c(SCc2ccccc2)nc2nc(Nc3ccc(NC(=S)Nc4ccccc4)cc3)nc(-c3ccc(O)cc3O)c12 | 117%
40 | Cc1cc(O)c(C2=NN(c3ccc(S(N)(=O)=O)cc3)C(c3ccc(N(C)C)cc3)C2)c(C)c1Cl (stereo not given) | 24.1%
